Data as given in PubChem BioAssay (EPA / NIEHS).
Records with an inconclusive call do not appear. Activity calls are given as the source filed them. Rule for the calls: active = hit-call score of the fitted dose curve at least 0.9, where 1 is the maximum; inconclusive = response in the unintended direction; inactive = score below 0.9.

Experiments:
[1] = target: human Endothelin Receptor Type B (ETB), EDNRB (gene 1910) (UniProt P24530); assay: NVS_GPCR_hETB: NovaScreen (NVS) G Protein-Coupled Receptor Assay for human Endothelin Receptor Type B (ETB) (AID 2283267)
Chain of human Endothelin Receptor Type B (ETB), EDNRB (gene 1910) (P24530 whole entry, looked up): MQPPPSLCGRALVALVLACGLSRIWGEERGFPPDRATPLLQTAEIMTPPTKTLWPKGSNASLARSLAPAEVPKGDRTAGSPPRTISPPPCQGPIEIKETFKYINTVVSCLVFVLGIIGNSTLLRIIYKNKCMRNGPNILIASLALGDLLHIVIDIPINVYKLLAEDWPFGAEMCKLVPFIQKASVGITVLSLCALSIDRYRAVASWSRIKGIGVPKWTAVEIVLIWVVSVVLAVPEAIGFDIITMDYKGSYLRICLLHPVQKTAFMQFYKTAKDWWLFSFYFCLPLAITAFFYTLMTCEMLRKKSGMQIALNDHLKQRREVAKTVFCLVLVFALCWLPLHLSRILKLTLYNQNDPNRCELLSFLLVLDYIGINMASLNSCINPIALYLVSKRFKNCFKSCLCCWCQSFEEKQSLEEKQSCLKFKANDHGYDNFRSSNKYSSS
Procedure, shortened: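 Filter-based scintillation readout of radioligand displacement, 4 h, using membranes from human astrocytoma cells. Actives from a 25 uM duplicate screen were retested in concentration-response (top 50 uM) relative to DMSO baseline.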

[2] = target: human Dopamine Receptor D4.4 (DRD4.4), DRD4 (gene 1815) (UniProt P21917); assay: NVS_GPCR_hDRD4.4: NovaScreen (NVS) G Protein-Coupled Receptor Assay for human Dopamine Receptor D4.4 (DRD4.4) (AID 2283264)
Chain of human Dopamine Receptor D4.4 (DRD4.4), DRD4 (gene 1815) (P21917 whole entry, looked up): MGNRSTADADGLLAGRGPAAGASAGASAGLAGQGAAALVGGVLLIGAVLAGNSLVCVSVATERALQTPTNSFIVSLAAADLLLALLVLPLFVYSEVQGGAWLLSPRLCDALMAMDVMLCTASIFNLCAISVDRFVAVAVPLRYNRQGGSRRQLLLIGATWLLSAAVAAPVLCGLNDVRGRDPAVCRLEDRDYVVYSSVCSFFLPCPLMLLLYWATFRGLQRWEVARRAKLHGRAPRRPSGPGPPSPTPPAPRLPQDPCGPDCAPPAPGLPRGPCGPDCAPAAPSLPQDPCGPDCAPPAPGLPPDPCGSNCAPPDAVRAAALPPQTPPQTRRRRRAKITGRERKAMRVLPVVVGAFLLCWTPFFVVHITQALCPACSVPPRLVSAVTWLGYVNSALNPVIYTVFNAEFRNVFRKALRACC
Procedure, shortened: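 Filter-binding assay with a tritiated or iodinated ligand, cell-free receptor prepared from CHO, 1 hour. Loss of bound radioactivity versus DMSO; single 25 uM duplicate screen, then concentration-response for actives.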

[3] = target: Muscarinic acetylcholine receptor M1 (Homo sapiens) (UniProt P11229); assay: NVS_GPCR_hM1: NovaScreen (NVS) G Protein-Coupled Receptor Assay for human Muscarinic, M1 Receptor (AID 2283270)
Chain of Muscarinic acetylcholine receptor M1 (Homo sapiens) (P11229 whole entry, looked up): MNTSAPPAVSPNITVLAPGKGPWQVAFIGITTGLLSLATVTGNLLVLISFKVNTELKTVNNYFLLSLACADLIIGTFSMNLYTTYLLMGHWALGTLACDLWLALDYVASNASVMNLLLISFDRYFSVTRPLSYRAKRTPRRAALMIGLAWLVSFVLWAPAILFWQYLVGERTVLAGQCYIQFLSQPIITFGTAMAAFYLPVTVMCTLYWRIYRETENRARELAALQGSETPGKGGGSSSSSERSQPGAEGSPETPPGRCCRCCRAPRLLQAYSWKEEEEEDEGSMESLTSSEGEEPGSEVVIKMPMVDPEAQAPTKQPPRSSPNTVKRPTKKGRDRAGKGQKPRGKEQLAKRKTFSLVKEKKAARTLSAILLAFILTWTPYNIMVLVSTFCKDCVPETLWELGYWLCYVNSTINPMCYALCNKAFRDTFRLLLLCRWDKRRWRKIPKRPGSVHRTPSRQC
Procedure, shortened: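 Actives from a duplicate 25 uM single-point screen were retested in concentration series. Binding measured as displacement of a radioligand from CHO-derived receptor preparation, 1 h incubation, filtration and scintillation counting, analysed as signal loss against DMSO.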

[4] = target: Muscarinic acetylcholine receptor M3 (Homo sapiens) (UniProt P20309); assay: NVS_GPCR_hM3: NovaScreen (NVS) G Protein-Coupled Receptor Assay for human Muscarinic, M3 Receptor (AID 2283272)
Procedure, shortened: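 Radioligand displacement binding on human M3 receptor in CHO-derived membranes, 1 h incubation, filter-based scintillation counting. Primary screen in duplicate at 25 uM; actives followed up in concentration series; loss of signal versus DMSO.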

[5] = target: Muscarinic acetylcholine receptor M2 (Homo sapiens) (UniProt P08172); assay: NVS_GPCR_hM2: NovaScreen (NVS) G Protein-Coupled Receptor Assay for human Muscarinic, M2 Receptor (AID 2283273)
Chain of Muscarinic acetylcholine receptor M2 (Homo sapiens) (P08172 whole entry, looked up): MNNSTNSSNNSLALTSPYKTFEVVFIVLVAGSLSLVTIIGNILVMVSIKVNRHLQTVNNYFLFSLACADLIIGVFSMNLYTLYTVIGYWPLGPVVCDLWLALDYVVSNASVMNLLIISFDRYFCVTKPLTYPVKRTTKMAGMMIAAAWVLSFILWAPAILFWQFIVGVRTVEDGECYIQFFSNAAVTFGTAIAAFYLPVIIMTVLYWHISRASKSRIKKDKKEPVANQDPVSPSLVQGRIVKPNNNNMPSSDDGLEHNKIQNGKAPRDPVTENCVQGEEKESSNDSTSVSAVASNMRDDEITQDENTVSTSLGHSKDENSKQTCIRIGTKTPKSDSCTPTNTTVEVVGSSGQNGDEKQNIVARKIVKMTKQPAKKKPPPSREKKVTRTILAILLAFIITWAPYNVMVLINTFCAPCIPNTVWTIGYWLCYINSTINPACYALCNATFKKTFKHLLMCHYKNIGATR
Procedure, shortened: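 Filter-based radiodetection read bound radioligand 1 h after dosing CHO-derived membrane protein. Single-concentration duplicates (25 uM) first, then concentration-response for actives; signal loss versus DMSO scored.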

[6] = target: Muscarinic acetylcholine receptor M5 (Homo sapiens) (UniProt P08912); assay: NVS_GPCR_hM5: NovaScreen (NVS) G Protein-Coupled Receptor Assay for human Muscarinic, M5 Receptor (AID 2283275)
Chain of Muscarinic acetylcholine receptor M5 (Homo sapiens) (P08912 whole entry, looked up): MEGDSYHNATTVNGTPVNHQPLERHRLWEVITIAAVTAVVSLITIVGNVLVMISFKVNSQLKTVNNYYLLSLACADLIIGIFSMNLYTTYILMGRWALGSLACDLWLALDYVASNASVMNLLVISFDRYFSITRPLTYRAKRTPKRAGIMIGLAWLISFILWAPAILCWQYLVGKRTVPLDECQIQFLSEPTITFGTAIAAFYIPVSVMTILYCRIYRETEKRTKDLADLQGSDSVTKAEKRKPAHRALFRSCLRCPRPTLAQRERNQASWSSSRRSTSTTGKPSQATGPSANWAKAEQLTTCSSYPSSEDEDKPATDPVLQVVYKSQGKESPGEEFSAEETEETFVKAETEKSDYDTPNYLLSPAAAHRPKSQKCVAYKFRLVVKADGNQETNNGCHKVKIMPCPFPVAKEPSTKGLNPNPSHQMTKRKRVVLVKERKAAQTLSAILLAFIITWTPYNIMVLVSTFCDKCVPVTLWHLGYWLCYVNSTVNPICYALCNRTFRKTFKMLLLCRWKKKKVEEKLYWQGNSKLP
Procedure, shortened: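 Chemicals passing a primary duplicate screen at 25 uM were run as singleton concentration series, maximum 50 uM. Displacement of a specific radioligand from CHO-extracted receptor was read by filter scintillation after 1 h, relative to DMSO.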

[7] = target: human Neurokinin, NK2 Receptor, TACR2 (gene 6865) (UniProt P21452); assay: NVS_GPCR_hNK2: NovaScreen (NVS) G Protein-Coupled Receptor Assay for human Neurokinin, NK2 Receptor (AID 2283278);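 note: actives reduce bound radioligand signal relative to DMSO baseline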
Chain of human Neurokinin, NK2 Receptor, TACR2 (gene 6865) (P21452 whole entry, looked up): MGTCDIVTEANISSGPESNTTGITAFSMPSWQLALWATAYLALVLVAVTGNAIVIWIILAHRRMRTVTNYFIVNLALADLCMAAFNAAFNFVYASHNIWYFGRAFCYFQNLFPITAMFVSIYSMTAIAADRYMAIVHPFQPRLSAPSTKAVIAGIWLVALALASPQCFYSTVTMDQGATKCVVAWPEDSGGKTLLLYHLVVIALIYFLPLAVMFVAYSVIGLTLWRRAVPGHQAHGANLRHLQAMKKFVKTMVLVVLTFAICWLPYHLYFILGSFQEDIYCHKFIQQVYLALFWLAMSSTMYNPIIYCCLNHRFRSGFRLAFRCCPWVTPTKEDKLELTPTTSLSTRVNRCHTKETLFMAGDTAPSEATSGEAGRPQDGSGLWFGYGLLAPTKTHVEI
Procedure, shortened: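 Cell-free radioligand binding using receptor protein extracted from CHO cells; readings taken 4 hours after chemical dosing by filter-based scintillation counting. Primary screen ran single concentration (25 uM) in duplicate; actives followed up in concentration series, loss-of-signal versus DMSO baseline.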

[8] = target: human Opioid Receptor Delta 1 (Opiate D1), OPRD1 (gene 4985) (UniProt P41143); assay: NVS_GPCR_hOpiate_D1: NovaScreen (NVS) G Protein-Coupled Receptor Assay for human Opioid Receptor Delta 1 (Opiate D1) (AID 2283280)
Chain of human Opioid Receptor Delta 1 (Opiate D1), OPRD1 (gene 4985) (P41143 whole entry, looked up): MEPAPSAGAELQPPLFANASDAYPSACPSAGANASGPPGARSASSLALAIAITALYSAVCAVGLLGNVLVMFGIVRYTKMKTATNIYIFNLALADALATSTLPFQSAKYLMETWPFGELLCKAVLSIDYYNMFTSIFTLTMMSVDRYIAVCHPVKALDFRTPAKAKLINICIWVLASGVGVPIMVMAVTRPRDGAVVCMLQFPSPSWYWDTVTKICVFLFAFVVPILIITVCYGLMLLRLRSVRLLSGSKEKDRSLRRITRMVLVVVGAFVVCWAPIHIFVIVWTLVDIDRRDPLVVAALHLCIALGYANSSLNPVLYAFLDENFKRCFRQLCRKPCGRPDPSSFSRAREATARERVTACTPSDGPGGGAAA
Procedure, shortened: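 Membrane preparations from CHO cells bearing the human receptor were incubated 1 h with test chemical, and bound radioligand was counted after filtration. Actives from 25 uM duplicate screening were retested in concentration-response.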

[9] = target: human Histamine 1 Receptor (H1), HRH1 (gene 3269) (UniProt P35367); assay: NVS_GPCR_hH1: NovaScreen (NVS) G Protein-Coupled Receptor Assay for human Histamine 1 Receptor (H1) (AID 2283268)
Chain of human Histamine 1 Receptor (H1), HRH1 (gene 3269) (P35367 whole entry, looked up): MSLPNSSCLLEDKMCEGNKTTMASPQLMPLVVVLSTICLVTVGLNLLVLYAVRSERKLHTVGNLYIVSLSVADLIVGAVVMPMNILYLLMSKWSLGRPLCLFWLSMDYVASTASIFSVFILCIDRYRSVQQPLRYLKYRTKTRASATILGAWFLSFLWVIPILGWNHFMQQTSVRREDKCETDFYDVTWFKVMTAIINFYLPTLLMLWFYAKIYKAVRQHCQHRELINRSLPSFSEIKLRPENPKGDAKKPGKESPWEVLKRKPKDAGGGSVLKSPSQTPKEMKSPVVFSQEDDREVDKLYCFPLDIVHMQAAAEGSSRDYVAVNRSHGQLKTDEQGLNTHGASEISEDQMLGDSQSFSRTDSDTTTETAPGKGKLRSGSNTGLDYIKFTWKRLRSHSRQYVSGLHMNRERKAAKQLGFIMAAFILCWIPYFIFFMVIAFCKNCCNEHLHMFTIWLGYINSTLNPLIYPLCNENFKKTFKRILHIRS
Procedure, shortened: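 Filter-based scintillation detection of radioligand binding to human H1, 1 h incubation; chemicals screened in duplicate at 25 uM, then concentration-response; signal loss relative to DMSO taken as activity.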

[10] = target: human Purinergic Receptor P2Y, P2RY1 (gene 5028) (UniProt P47900); assay: NVS_GPCR_hPY2: NovaScreen (NVS) G Protein-Coupled Receptor Assay for human Purinergic Receptor P2Y (AID 2283281)
Chain of human Purinergic Receptor P2Y, P2RY1 (gene 5028) (P47900 whole entry, looked up): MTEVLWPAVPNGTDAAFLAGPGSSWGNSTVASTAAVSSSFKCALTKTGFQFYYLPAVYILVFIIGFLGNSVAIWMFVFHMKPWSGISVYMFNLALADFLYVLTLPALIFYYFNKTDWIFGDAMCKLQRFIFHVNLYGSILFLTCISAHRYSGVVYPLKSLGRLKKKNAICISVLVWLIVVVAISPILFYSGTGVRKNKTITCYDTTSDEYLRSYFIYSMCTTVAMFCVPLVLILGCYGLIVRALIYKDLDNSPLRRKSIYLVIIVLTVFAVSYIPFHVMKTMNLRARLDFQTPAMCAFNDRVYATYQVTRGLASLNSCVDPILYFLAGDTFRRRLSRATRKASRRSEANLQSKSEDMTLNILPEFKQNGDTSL
Procedure, shortened: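 Filtration scintillation readout of radioligand displacement on U937 extract, measured 1 h post-dosing. Single 25 uM duplicate screen, then singleton concentration series to 50 uM for chemicals passing threshold; DMSO as baseline.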

[11] = target: human Thromboxane A2 Receptor (TXA2), TBXA2R (gene 6915) (UniProt P21731); assay: NVS_GPCR_hTXA2: NovaScreen (NVS) G Protein-Coupled Receptor Assay for human Thromboxane A2 Receptor (TXA2) (AID 2283282);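 note: actives reduce bound radioligand signal relative to DMSO baseline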
Procedure, shortened: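 Cell-free radioligand binding on membrane protein from human platelets; radioligand displacement read by filter-based scintillation counting after 1 h. Primary screen in duplicate at 25 uM, actives then run in concentration series; loss of signal versus DMSO.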

[12] = target: rat Serotonin, 5-Hydroxytryptamine Receptor 1 (5HT1), Non-Selective Binding, Htr1a (gene 24473) (UniProt P19327); assay: NVS_GPCR_r5HT1_NonSelective: NovaScreen (NVS) G Protein-Coupled Receptor Assay for rat Serotonin, 5-Hydroxytryptamine Receptor 1 (5HT1), Non-Selective Binding (AID 2283286)
Procedure, shortened: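 Binding of a radioligand to rat cortex membranes is read by filtration and scintillation counting after 1 h. Compounds were screened at 25 uM in duplicate. Actives were then titrated to a top of 50 uM. DMSO is the baseline.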

[13] = target: human Neurotensin Receptor (NTS), NTSR1 (gene 4923) (UniProt P30989); assay: NVS_GPCR_hNTS: NovaScreen (NVS) G Protein-Coupled Receptor Assay for human Neurotensin Receptor (NTS) (AID 2283279)
Chain of human Neurotensin Receptor (NTS), NTSR1 (gene 4923) (P30989 whole entry, looked up): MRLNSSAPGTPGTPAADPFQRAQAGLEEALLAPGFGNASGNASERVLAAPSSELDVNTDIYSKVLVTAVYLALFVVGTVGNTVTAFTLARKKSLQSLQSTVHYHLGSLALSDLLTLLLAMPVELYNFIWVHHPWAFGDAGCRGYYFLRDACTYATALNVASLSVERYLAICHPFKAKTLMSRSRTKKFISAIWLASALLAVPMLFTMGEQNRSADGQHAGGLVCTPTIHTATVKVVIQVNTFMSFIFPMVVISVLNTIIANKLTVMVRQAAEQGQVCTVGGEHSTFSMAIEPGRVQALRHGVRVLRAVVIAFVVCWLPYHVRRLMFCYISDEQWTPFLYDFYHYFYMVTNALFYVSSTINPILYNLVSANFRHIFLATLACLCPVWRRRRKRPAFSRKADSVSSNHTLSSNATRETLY
Procedure, shortened: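 Compounds competed with a radiolabelled ligand for binding to CHO-derived human neurotensin receptor; bound signal counted after filtration, 1 h. Screened first at a single concentration of 25 uM in duplicate, then concentration series to 50 uM maximum for actives.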

[14] = target: mouse Cholecystokinin, CCK1 Receptor (CCKA), Cckar (gene 12425) (UniProt O08786); assay: NVS_GPCR_mCCKAPeripheral: NovaScreen (NVS) G Protein-Coupled Receptor Assay for mouse Cholecystokinin, CCK1 Receptor (CCKA) (AID 2283285)
Chain of mouse Cholecystokinin, CCK1 Receptor (CCKA), Cckar (gene 12425) (O08786 whole entry, looked up): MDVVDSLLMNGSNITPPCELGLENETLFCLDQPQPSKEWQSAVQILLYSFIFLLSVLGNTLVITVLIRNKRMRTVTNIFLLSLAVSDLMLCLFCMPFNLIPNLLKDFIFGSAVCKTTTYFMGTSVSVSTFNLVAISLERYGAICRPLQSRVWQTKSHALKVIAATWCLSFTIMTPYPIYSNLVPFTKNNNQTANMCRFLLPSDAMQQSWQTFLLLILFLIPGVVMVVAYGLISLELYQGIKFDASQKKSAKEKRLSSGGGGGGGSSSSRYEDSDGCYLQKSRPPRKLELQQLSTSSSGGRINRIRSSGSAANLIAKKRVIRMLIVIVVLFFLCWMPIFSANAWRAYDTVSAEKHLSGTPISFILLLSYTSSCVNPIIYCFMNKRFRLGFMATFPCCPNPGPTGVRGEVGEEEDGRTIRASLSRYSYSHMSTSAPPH
Procedure, shortened: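 Chemicals were first screened in duplicate at 25 uM, with those meeting threshold (e.g., 30% inhibition) retested in singleton concentration series to 50 uM maximum. Binding of radioligand to mouse pancreatic membranes was read after 2 h by filtration and scintillation counting.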

Structure (SMILES): CC(N)=O
- outcome [1]: inactive

Structure (SMILES): CN(C)C(=O)NC1(c2ccccc2)CCN(CCC[C@]2(c3ccc(Cl)c(Cl)c3)CCCN(C(=O)c3ccccc3)C2)CC1
- AC50 [2]: 6.25 µM (active)
- AC50 [3]: 2.02 µM (active)
- AC50 [4]: 3.84 µM (active)
- AC50 [5]: 2.41 µM (active)
- AC50 [6]: 2.01 µM (active)
- AC50 [7]: 0.164 µM (active)
- outcome [8]: inactive

Structure (SMILES): O=C(N[C@@H](c1ccccc1)[C@@H]1CCCCN1)c1cccc(C(F)(F)F)c1Cl
- outcome [2]: inactive
- outcome [9]: inactive
- AC50 [6]: 25 µM (active)
- AC50 [7]: 17.8 µM (active)

Structure (SMILES): CC(COCC(C)OC(=O)c1ccccc1)OC(=O)c1ccccc1 (stereo not drawn)
- outcome [10]: inactive

Structure (SMILES): CCCCCCC(CCCCCCCCCCC(=O)OCC(COC(C)=O)OC(C)=O)OC(C)=O (stereo not drawn)
- AC50 [11]: 4.54 µM (active)

Structure (SMILES): Nc1nc(=S)c2[nH]cnc2[nH]1
- AC50 [7]: 44.4 µM (active)
- outcome [12]: inactive

Structure (SMILES): S=c1[nH]c2ccccc2s1
- outcome [7]: inactive

Structure (SMILES): C/C=C/C=C/C(=O)O
- outcome [13]: inactive

Structure (SMILES): CN(C)C(=O)NC1(c2ccccc2)CCN(CC[C@@]2(c3ccc(F)c(F)c3)CN(C(=O)c3ccccc3)CCO2)CC1
- AC50 [5]: 9.11 µM (active)
- AC50 [6]: 12.8 µM (active)
- AC50 [7]: 0.00564 µM (active)
- AC50 [14]: 12.8 µM (active)

Structure (SMILES): CCCCOC(=O)CCCCC(=O)OCCCC
- outcome [13]: inactive
